The values that follow come from PubChem BioAssay (NCATS).

Structures are written as SMILES. Values joined by “and” are separate entries in the source; they are usually repeats but may differ in a detail not shown here. Equal entries are not always repeated. Inconclusive results are not listed. Values without a mark were called inactive. Active and inactive are the calls of the source. Calls follow the shape of the dose curve; as a rule, active = well fitted curve in the direction sought with a large enough effect; inconclusive = small, poorly fitted or top-dose-only effect, or another doubt; inactive = no such curve, though single readings can be large; an effect the other way counts as inactive or inconclusive.

Assay [1] in a line: P-glycoprotein substrates identified in KB-3-1 adenocarcinoma cell line, qHTS therapeutic library screen (AID 1346986). Also: nearly all actives have a fitted effect of over 60% in size.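 Also: potency is for cytotoxicity meaning loss of cell viability.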 The procedure, abridged:
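Using luminescence to quantify ATP, parental and P-gp-overexpressing KB cells were compared after 72 h compound titration. KB-8-5-11 was also run with the P-gp inhibitor tariquidar.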
(In general: Quantitative high-throughput screening tests each substance at several concentrations.)

A short description of assay [2]: P-glycoprotein substrates identified in KB-8-5-11 adenocarcinoma cell line, qHTS therapeutic library screen (AID 1346987). Also: nearly all actives have a fitted effect of over 65% in size. As to activity change, negative = cytotoxicity: series mostly up to about 44 µM; % is scaled to controls: 0 for no effect and ±100 for the full control effect. The procedure, abridged:
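In this qHTS, P-gp-rich KB-8-5-11 cells received library compounds across a concentration range. Viability was quantified by luminescence after 72 h at 37 degree C.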
Potency is read from the fitted curve at half-maximal effect.

For the compound `C=C1CC[C@@H]2[C@](C)(CO[C@@H]3O[C@H](CO)[C@@H](O)[C@H](O)[C@H]3O)[C@H](O)CC[C@@]2(C)[C@@H]1C/C=C1/C(=O)OC[C@H]1O`, the Potency entry in assay [1] and in assay [2] was “inactive” each time.
As for `CC(=O)O[C@@H]1[C@@H](O)[C@H](O[C@H]2CC[C@]34C[C@]35CC[C@]3(C)[C@@H]([C@@]6(C)CC[C@@H](C(C)(C)O)O6)[C@@H](O)C[C@@]3(C)[C@@H]5C[C@H](O[C@@H]3O[C@H](CO)[C@@H](O)[C@H](O)[C@H]3O)[C@H]4C2(C)C)OC[C@H]1O`, the Potency result in assay [1] and in assay [2] was “inactive” in each case.
With `C=C(C)C1CCC2(C(=O)O[C@@H]3O[C@H](CO[C@@H]4O[C@H](CO)[C@@H](O)[C@H](O)[C@H]4O)[C@@H](O)[C@H](O[C@@H]4O[C@@H](C)[C@H](O)[C@@H](O)[C@H]4O)[C@H]3O)CCC3(C(=O)O)C(CCC4C5(C)CCC(O)C(C)(C)C5CCC43C)C12` (stereo partly drawn), the outcome in assay [1] and in assay [2] was “inactive [at 9.29 µM]” in each case.
As to `C[C@H]1CC[C@@H]2N(C1)C[C@@H]1[C@H]([C@@H](O)[C@H](O)[C@]3(O)[C@H]1C[C@@]14OC5(O)[C@@H](C[C@@H](O)[C@@H]31)[C@]4(C)CC[C@@H]5O)[C@]2(C)O`, the Potency entry in assay [1] and in assay [2] was “inactive” in each case.
Consider `CCOC(=O)C(CCc1ccccc1)NC(C)C(=O)N1C(=O)N(C)CC1C(=O)O` (stereo not drawn), for which the Potency result in assay [1] and in assay [2] was “inactive” throughout.
Turning to `CCn1cc(NC(=S)Nc2cc(Cl)ccc2OC)c(C(N)=O)n1`, the Potency entry in assay [1] and in assay [2] was “inactive” each time.
`CC[C@@H](O)C[C@@H]1C(C)=C[C@@H]2CCCC[C@@H]2[C@@]1(C)C(=O)O`: the Potency result in assay [1] and in assay [2] was “inactive” in each case.
As for `Nc1ncnc2c1ncn2CCNCCCCCO`, the Potency result in assay [1] and in assay [2] was “inactive” in each case.
In the case of `O=C1NC(=O)C(c2cn(-c3ccccc3)nc2-c2ccc(F)cc2)N1` (stereo not drawn), the Potency result in assay [1] and in assay [2] was “inactive” throughout.
Consider `CCCOC(c1cc2nccc(C(=O)O)c2[nH]1)c1ccccc1Cl` (stereo not drawn), for which the Potency result in assay [1] and in assay [2] was “inactive” in each case.
Take `COc1cc(O)c2c(c1)C1=CC(O)C(O)CC1(C)OC2=O` (stereo not drawn): the Potency result in assay [1] and in assay [2] was “inactive” in each case.
As to `C[C@H](Nc1ncnc2nc[nH]c12)c1cc2ccc(F)cc2nc1-c1ccccn1`, the Potency entry in assay [1] and in assay [2] was “inactive” each time.
`O=C1NC2CCc3nc4ccccc4c(=O)n3C2=Nc2ccccc21` (stereo not drawn): the Potency entry in assay [1] and in assay [2] was “inactive” in each case.
With `CC(=O)C1=CCC2C3CCC4CC(O[C@@H]5O[C@H](CO)[C@@H](O[C@@H]6O[C@@H](C)[C@H](O)[C@@H](O)[C@H]6O)[C@H](O)[C@H]5O[C@@H]5O[C@H](CO)[C@@H](O)[C@H](O)[C@H]5O)CCC4(C)C3CCC12C` (stereo partly drawn), the Potency result in assay [1] and in assay [2] was “inactive” in each case.
As to `C[C@@H]1O[C@@H](O[C@H]2[C@@H]3C=CO[C@@H](O[C@@H]4O[C@H](CO)[C@@H](O)[C@H](O)[C@H]4O)[C@@H]3[C@@]3(CO)O[C@@H]23)[C@H](OC(=O)/C=C/c2ccccc2)[C@H](O)[C@H]1O`, the Potency entry in assay [1] and in assay [2] was “inactive” in each case.
Turning to `CC(C)(C)c1ccc(S(=O)(=O)Nc2ccc(Cl)cc2C(=O)c2cc[n+]([O-])cc2)cc1`, the Potency entry in assay [1] and in assay [2] was “inactive” in each case.
As to `CC1(C)CC[C@]2(C(=O)O[C@@H]3O[C@H](CO[C@@H]4O[C@H](CO)[C@@H](O)[C@H](O)[C@H]4O[C@@H]4O[C@H](CO)[C@@H](O)[C@H](O)[C@H]4O)[C@@H](O)[C@H](O[C@@H]4O[C@H](CO)[C@@H](O)[C@H](O)[C@H]4O)[C@H]3O)CC[C@]3(C)C(=CCC4[C@@]5(C)CC[C@@H](O)[C@@](C)(C(=O)O[C@@H]6O[C@H](CO)[C@@H](O)[C@H](O)[C@H]6O)C5CC[C@]43C)[C@@H]2C1` (stereo partly drawn), the outcome in assay [1] and in assay [2] was “inactive [at 9.29 µM]” each time.
In the case of `C/C1=C\CC[C@H](C)CCO[C@@H]2O[C@H](CO[C@@H]3OC[C@](O)(COC1=O)[C@H]3O)[C@@H](O)[C@H](O)[C@H]2O`, the Potency entry in assay [1] and in assay [2] was “inactive” each time.
As for `CC1=C(/C=C/C(C)=C\C=C\C(C)=C/C(=O)O)C(C)(C)CCC1`, the Potency entry in assay [1] and in assay [2] was “inactive” in each case.
`CCc1c(-c2ccccc2)c(-c2ccccc2)nn1-c1ccccc1-c1cccc(OCC(=O)O)c1`: the Potency entry in assay [1] and in assay [2] was “inactive” each time.
For the compound `COc1c(C)c(OCC(O)C(C)(C)O)cc2c1COC2=O` (stereo not drawn), the Potency entry in assay [1] and in assay [2] was “inactive” in each case.
As to `CC(=O)C12OC(C)(C)OC1CC1C3CCC4=CC(=O)C=CC4(C)C3(F)C(O)CC12C` (stereo not drawn), the Potency result in assay [1] and in assay [2] was “inactive” in each case.
With `C=C1C(O)C[C@@H]2C(C(=O)O)=CO[C@@H](O[C@@H]3O[C@H](CO)[C@@H](O)[C@H](O)[C@H]3OC(=O)c3ccc(O)cc3)[C@H]12` (stereo partly drawn), the Potency result in assay [1] and in assay [2] was “inactive” each time.
`O=C1NC(Cc2c[nH]c3ccccc23)C(=O)NC1Cc1cnc[nH]1` (stereo not drawn): the Potency entry in assay [1] and in assay [2] was “inactive” in each case.
For the compound `COc1c2c(c(CO)c3c1C(=O)OC3)OC1(C)CCC3(O)C(C)(C)OC(=O)CCC3(C)C1C2` (stereo not drawn), the Potency result in assay [1] and in assay [2] was “inactive” throughout.
For the compound `CC1(C)CCC2(C(=O)OC3OCC(O)C(O)C3O)CCC3(C)C(=CCC4C5(C)CC(O)C(OC6OC(COC7OCC(O)C(O)C7O)C(O)C(O)C6O)C(C)(C)C5CCC43C)C2C1` (stereo not drawn), the outcome in assay [1] and in assay [2] was “inactive [at 9.29 µM]” each time.
Regarding `O=C(O)[C@H](Cc1ccc(Nc2nccc3ccncc23)cc1)NC1=C(Br)C(=O)C12CCCCC2`, the Potency entry in assay [1] and in assay [2] was “inactive” throughout.
Turning to `CC(=O)O[C@H]1CC[C@@]2(C)C(CC[C@@H](C)[C@]23Cc2c(O)cc4c(c2O3)CN([C@@H](CCC(=O)O)C(=O)O)C4=O)C1(C)C` (stereo partly drawn), the Potency result in assay [1] and in assay [2] was “inactive” in each case.
Take `C[C@@H]1O[C@@H](O[C@H]2[C@H](O[C@H]3[C@H](O)[C@@H](C(=O)O)O[C@@H](O[C@H]4CC[C@@]5(C)C(CC[C@]6(C)C5CC[C@]57OC[C@@]8(CCC(C)(C)CC85)[C@H](O)C[C@]76C)C4(C)C)[C@@H]3O[C@@H]3O[C@H](CO)[C@@H](O[C@@H]4OC[C@@H](O)[C@H](O)[C@H]4O)[C@H](O)[C@H]3O)O[C@H](CO)[C@H](O)[C@@H]2O)[C@H](O)[C@H](O)[C@H]1O` (stereo partly drawn): the outcome in assay [1] is “inactive [at 9.29 µM]”. In assay [2], the activity change, negative = cytotoxicity is 2.43% [at 9.29 µM].
For `C[C@@H]1O[C@@H](O[C@@H]2CO[C@@H](O[C@H]3CC[C@@]4(C)C(CC[C@]5(C)C4CC=C4[C@@H]6CC(C)(C)CC[C@]6(C(=O)O[C@@H]6O[C@H](CO)[C@@H](O)[C@H](O)[C@H]6O)CC[C@]45C)[C@]3(C)CO)[C@H](O)[C@H]2O[C@@H]2O[C@H](CO)[C@@H](O)[C@H](O)[C@H]2O)[C@H](O)[C@H](O)[C@H]1O` (stereo partly drawn) the same measures were “inactive [at 9.29 µM]” and 4.08% [at 9.29 µM].
For the compound `CC(C)C1=CC2C(CC[C@]2(C)O)[C@](C)(O)CC1` (stereo partly drawn), the Potency entry in assay [1] and in assay [2] was “inactive” throughout.
`CCC(Nc1ncnc2nc[nH]c12)c1nc2cccc(F)c2c(=O)n1-c1ccccc1` (stereo not drawn): the Potency entry in assay [1] and in assay [2] was “inactive” throughout.
Turning to `COC(=O)CC(O)CC(O)/C=C/c1c(C)ccc2c1C(O)CC(C)C2` (stereo not drawn), the Potency entry in assay [1] and in assay [2] was “inactive” in each case.
Turning to `Cc1noc(=O)c2ccc(NC(=O)C(O)(CC(C)(C)c3cccc4c3OCC4)C(F)(F)F)cc12` (stereo not drawn), the Potency result in assay [1] and in assay [2] was “inactive” throughout.
Consider `OC[C@H]1O[C@@H](Oc2cc(O)c3c(c2)O[C@@H](c2ccc(O)cc2)[C@H](O)C3)[C@H](O)[C@@H](O)[C@@H]1O`, for which the Potency result in assay [1] and in assay [2] was “inactive” in each case.
In the case of `COC(=O)C1=CO[C@@H](O[C@@H]2O[C@H](CO)[C@@H](O)[C@H](O)[C@H]2O)[C@H]2[C@@H]1C=C[C@@]21C=C([C@H](C)O)C(=O)O1`, the Potency entry in assay [1] and in assay [2] was “inactive” throughout.
Consider `CC1(C)C2CC(OC3OC(COC4OCC(O)(CO)C4O)C(O)C(O)C3O)C1(C)CC2O` (stereo not drawn), for which the Potency result in assay [1] and in assay [2] was “inactive” in each case.
For the compound `Nc1nccn2c(C3CCC(C(=O)O)CC3)nc(-c3cc4cccc(Cl)c4[nH]3)c12` (stereo not drawn), the Potency in assay [1] was 1640 nM (active); in assay [2] it was 1.46 µM (active).
`CO[C@H]1O[C@@H]2O[C@]3(C)CC[C@H]4[C@H](C)CC[C@@H]([C@H]1C)[C@@]24OO3`: the Potency result in assay [1] and in assay [2] was “inactive” throughout.
`C[C@H](CCC(=O)O)[C@H]1CC[C@H]2[C@@H]3C[C@H](O)[C@@H]4C[C@H](O)CC[C@]4(C)[C@H]3CC[C@]12C`: the Potency result in assay [1] and in assay [2] was “inactive” throughout.
`COc1cc2ncnc(Nc3cccc(O)c3)c2cc1OC`: the Potency result in assay [1] and in assay [2] was “inactive” each time.
For the compound `C=CC(C)(C)c1[nH]c2cc3c(cc2c1CC1NC(=O)C2=CCCN2C1=O)C=CC(C)(C)O3` (stereo not drawn), the Potency entry in assay [1] and in assay [2] was “inactive” each time.
As to `C=C(C)C(=O)O[C@H]1C[C@@](C)(O)C(=O)CC(O)/C(C)=C\[C@H]2OC(=O)C(=C)[C@H]12` (stereo partly drawn), the Potency entry in assay [1] and in assay [2] was “inactive” each time.
For the compound `COc1ccc(N2CCOCC2)c2sc(NC(=O)N3CCC(C)(O)CC3)nc12`, the Potency entry in assay [1] and in assay [2] was “inactive” each time.
On to `C[C@@H]1CC[C@]2(C(=O)O[C@@H]3O[C@H](CO)[C@@H](O)[C@H](O)[C@H]3O)CC[C@]3(C)C(=CCC4[C@@]5(C)C[C@@H](O)[C@H](O)[C@@](C)(C(=O)O[C@H]6[C@H](O)C[C@@]7(C)C(CC[C@]8(C)C7CC=C7[C@H]9[C@](C(=O)O[C@@H]%10O[C@H](CO)[C@@H](O)[C@H](O)[C@H]%10O)(CC[C@@H](C)[C@@]9(C)O)CC[C@]78C)[C@@]6(CO)C(=O)O)C5CC[C@]43C)[C@@H]2[C@]1(C)O` (stereo partly drawn), for which, in assay [1], the outcome is “inactive [at 9.29 µM]”. Also, the activity change, negative = cytotoxicity in assay [2] is 1.31% [at 9.29 µM].
For `CCn1c(=O)c(-c2ccn[nH]2)cc2c(C)nc(N)nc21`, the results for the Potency in assay [1] and in assay [2] were 3660 nM (active) and 2.91 µM (active), respectively.
With `COc1cc(C(=O)OC[C@@]2(O)CO[C@@H](O[C@H]3[C@H](Oc4ccc(C(=O)O)cc4OC)O[C@H](CO)[C@@H](O)[C@@H]3O)[C@@H]2O)ccc1O`, the Potency result in assay [1] and in assay [2] was “inactive” each time.
For the compound `Nc1ccc(/C=C/C(=O)NCc2cc3cc(-c4ccc(C(=O)N5CCC(F)(F)CC5)cc4)cc(-c4ccc(F)cc4)c3o2)cn1`, the Potency in assay [1] is 517 nM (active); in assay [2], 5.17 µM (active) and 5.8 µM (active).
On to `C[C@@H]1N[C@H]2N(C1=O)c1ccccc1[C@@]2(O)C[C@@H]1C(=O)N[C@@H](C)c2nc3ccccc3c(=O)n21`, for which the Potency result in assay [1] and in assay [2] was “inactive” throughout.
